Data on nine compounds can be found in PubChem BioAssay (NCI).

Structures are written as SMILES. The panel holds about 79,000 compounds, 15% with a hit somewhere; the sample as a whole holds those more often. Values without a mark were called inactive. Calls of active or inactive are those of the source. No stated cut-off is given here; in the data, active means growth inhibition above about 70%; inactive means the rest.

A short description of test [1]: NCI Yeast Anticancer Drug Screen. Data for the rad50 strain (AID 155).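 Further: 0% = growth of vehicle-only cultures of the same strain.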 To be noted: S. cerevisiae rad50 strain growth inhibition, hits give high values. The method in brief: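 DNA repair mutant yeast, compound exposure, growth read-out; inhibition is taken relative to vehicle.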
Test [2] in a line: NCI Yeast Anticancer Drug Screen. Data for the mec2-1 strain (AID 157). To be noted: S. cerevisiae mec2-1 strain, hits give high values. The method in brief:
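Mutant yeast (mec2-1) grown with compound; growth inhibition relative to vehicle control reported.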

Test [3] can be described thus: NCI Yeast Anticancer Drug Screen. Data for the sgs1 mgt1 strain (AID 161).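 Further: 0% = growth of cultures given vehicle only.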 To be noted: S. cerevisiae sgs1 mgt1 strain, hits give high values. In a few lines: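 Percent growth inhibition was derived by comparing compound-exposed mutant yeast with vehicle-exposed cultures. The strain carries alterations in DNA damage repair.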
A short description of test [4]: NCI Yeast Anticancer Drug Screen. Data for the cln2 rad14 strain (AID 165).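 Further: 0% = growth equal to vehicle treated cultures.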 The note with it: S. cerevisiae cln2 rad14 strain, hits give high values. The method in brief:
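Readout is yeast growth inhibition versus vehicle-treated controls, using a strain with cln2 and rad14 alterations exposed to compound.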

The nature of test [5]: NCI Yeast Anticancer Drug Screen. Data for the bub3 strain (AID 167). The note with it: S. cerevisiae bub3 mutant strain, hits give high values. The method in brief: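 In this screen, a yeast mutant lacking normal mitotic checkpoint function is challenged with compound. Relative growth versus vehicle gives the inhibition value.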
Test [6] is described as follows: NCI Yeast Anticancer Drug Screen. Data for the mlh1 rad18 strain (AID 175). To be noted: S. cerevisiae mlh1 rad18 strain growth inhibition, hits give high values. In a few lines: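 Genetically defined yeast (DNA repair-deficient) exposed to compounds; growth inhibition determined relative to vehicle.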
[7] abbreviates: at 5.0 µM (retest, dose inferred, filed as 0.5).
The mark [8] stands for this setting: at 50.0 µM (retest, dose inferred, filed as 5.0).

In the case of `CCOC(=O)Sc1nc2ccccc2[nH]1`, the growth inhibition in test [1] (setting [7]) is 4%; in test [1] (setting [8]), 6%; in test [1] (at 50.0 µM), 53.2%; in test [2] (setting [7]), 2%; in test [2] (setting [8]), 3%; in test [2] (at 50.0 µM) it was 25.2%. In addition, the growth inhibition in test [3] (setting [7]) was 4%; in test [3] (setting [8]) it was 0%; in test [3] (at 50.0 µM) it was 62.1%; in test [4] (setting [7]), 3%; in test [4] (setting [8]), 1%; in test [4] (at 50.0 µM) it was 13.7%. Besides, the growth inhibition in test [5] (setting [7]) was 2%; in test [5] (setting [8]), 2%; in test [5] (at 50.0 µM), 7.45%; in test [6] (setting [7]) it was 0%; in test [6] (setting [8]) it was 7%; in test [6] (at 50.0 µM) it was 29.4%.
For `COC(=O)c1ccc(C)cc1C1CN=NC12Cc1cccc(C)c1C2=O` (configuration not stated), the growth inhibition in test [1] (setting [7]) was 1%; in test [1] (setting [8]), 9%; in test [1] (at 50.0 µM) it was 26.8%; in test [2] (setting [7]), -1%; in test [2] (setting [8]), 10%; in test [2] (at 50.0 µM), 24.9%. The growth inhibition in test [3] (setting [7]) was 16%; in test [3] (setting [8]), 22%; in test [3] (at 50.0 µM), 8.65%; in test [4] (setting [7]) it was 5%; in test [4] (setting [8]), 10%; in test [4] (at 50.0 µM) it was 83.5% (active). For the same compound, the growth inhibition in test [5] (setting [7]) was -2%; in test [5] (setting [8]) it was 23%; in test [5] (at 50.0 µM), 41.8%; in test [6] (setting [7]), -1%; in test [6] (setting [8]), 6%; in test [6] (at 50.0 µM) it was 2.55%.
Regarding `CCc1cc2c(c3[nH]ccc13)[C@@H](C)C[C@H]2C`, the growth inhibition in test [1] (setting [7]) was -3%; in test [1] (setting [8]), 99% (active); in test [1] (at 50.0 µM), 73% (active); in test [2] (setting [7]) it was 3%; in test [2] (setting [8]) it was 99% (active); in test [2] (at 50.0 µM), 84.2% (active). Besides, the growth inhibition in test [3] (setting [7]) is 0%; in test [3] (setting [8]), 99% (active); in test [3] (at 50.0 µM), 84.8% (active); in test [4] (setting [7]), -3%; in test [4] (setting [8]), 98% (active); in test [4] (at 50.0 µM), 84.3% (active). In addition, the growth inhibition is 9% in test [5] (setting [7]); 98% (active) in test [5] (setting [8]); 91.5% (active) in test [5] (at 50.0 µM); 2% in test [6] (setting [7]); 99% (active) in test [6] (setting [8]); 88.5% (active) in test [6] (at 50.0 µM).
For the compound `O=C1/C(=C/c2ccccc2)CN(C(=O)C(F)(F)F)C/C1=C\c1ccccc1`, the growth inhibition in test [1] (setting [7]) was 63%; in test [1] (setting [8]), 84% (active); in test [1] (at 50.0 µM), 65.3%; in test [2] (setting [7]) it was 43%; in test [2] (setting [8]), 80% (active); in test [2] (at 50.0 µM), 40%. In addition, the growth inhibition is 52% in test [3] (setting [7]); 94% (active) in test [3] (setting [8]); 46% in test [3] (at 50.0 µM); 41% in test [4] (setting [7]); 78% (active) in test [4] (setting [8]); 42.2% in test [4] (at 50.0 µM). For the same compound, the growth inhibition was 53% in test [5] (setting [7]); 93% (active) in test [5] (setting [8]); 55.1% in test [5] (at 50.0 µM); 66% in test [6] (setting [7]); 92% (active) in test [6] (setting [8]); 53.6% in test [6] (at 50.0 µM).
For the compound `NNC(=O)N/N=C(/CC1(O)C(=O)Nc2ccc(Br)cc21)c1ccccc1` (configuration not stated), the growth inhibition was -1% in test [1] (setting [7]); 83% (active) in test [1] (setting [8]); 88.3% (active) in test [1] (at 50.0 µM); 1% in test [2] (setting [7]); 66% in test [2] (setting [8]); 83.8% (active) in test [2] (at 50.0 µM). Moreover, the growth inhibition in test [3] (setting [7]) was -2%; in test [3] (setting [8]), 86% (active); in test [3] (at 50.0 µM), 89.6% (active); in test [4] (setting [7]), -5%; in test [4] (setting [8]), 48%; in test [4] (at 50.0 µM) it was 10.2%. Besides, the growth inhibition in test [5] (setting [7]) is 8%; in test [5] (setting [8]), 91% (active); in test [5] (at 50.0 µM), 81.3% (active); in test [6] (setting [7]), 0%; in test [6] (setting [8]), 71% (active); in test [6] (at 50.0 µM) it was 93.7% (active).
In the case of `c1ccc2c(c1)Cc1nc3ccccc3nc1-2`, the growth inhibition in test [1] (setting [7]) is -33%; in test [1] (setting [8]), 93% (active); in test [1] (at 50.0 µM), 98.3% (active); in test [2] (setting [7]), -42%; in test [2] (setting [8]), 93% (active); in test [2] (at 50.0 µM), 98.2% (active). Besides, the growth inhibition was -59% in test [3] (setting [7]); 86% (active) in test [3] (setting [8]); 90.6% (active) in test [3] (at 50.0 µM); -56% in test [4] (setting [7]); 88% (active) in test [4] (setting [8]); 90% (active) in test [4] (at 50.0 µM). Moreover, the growth inhibition in test [5] (setting [7]) is -65%; in test [5] (setting [8]), 90% (active); in test [5] (at 50.0 µM) it was 97.4% (active); in test [6] (setting [7]) it was -118%; in test [6] (setting [8]), 92% (active); in test [6] (at 50.0 µM), 97.8% (active).
As for `CC(/C=C/NNC1=NC(c2ccccc2)C(c2ccccc2)=NN1)Sc1ccccc1N` (configuration not stated), the growth inhibition was 43% in test [1] (setting [7]); 43% in test [1] (setting [8]); 92.8% (active) in test [1] (at 50.0 µM); 22% in test [2] (setting [7]); 22% in test [2] (setting [8]); 93.2% (active) in test [2] (at 50.0 µM). Besides, the growth inhibition in test [3] (setting [7]) was 31%; in test [3] (setting [8]) it was 31%; in test [3] (at 50.0 µM), 90.7% (active); in test [4] (setting [7]) it was 18%; in test [4] (setting [8]), 18%; in test [4] (at 50.0 µM), 90.8% (active). The growth inhibition in test [5] (setting [7]) was 25%; in test [5] (setting [8]), 25%; in test [5] (at 50.0 µM), 92.9% (active); in test [6] (setting [7]), 17%; in test [6] (setting [8]), 17%; in test [6] (at 50.0 µM), 91.3% (active).
For `CC1=NOC(=O)/C1=C/c1ccc(Cl)c(Cl)c1`, the growth inhibition in test [1] (setting [7]) is -2%; in test [1] (setting [8]), 70% (active); in test [1] (at 50.0 µM), 31.9%; in test [2] (setting [7]), 10%; in test [2] (setting [8]), 20%; in test [2] (at 50.0 µM), 36.7%. In addition, the growth inhibition was -11% in test [3] (setting [7]); 31% in test [3] (setting [8]); 52.5% in test [3] (at 50.0 µM); 8% in test [4] (setting [7]); 61% in test [4] (setting [8]); 2.1% in test [4] (at 50.0 µM). Moreover, the growth inhibition is -3% in test [5] (setting [7]); 71% (active) in test [5] (setting [8]); 33.9% in test [5] (at 50.0 µM); -10% in test [6] (setting [7]); 45% in test [6] (setting [8]); 43.1% in test [6] (at 50.0 µM).
On to `CCN(C(=O)c1ccccc1C)C(c1ccccc1)P(=O)(c1ccccc1)c1ccccc1` (configuration not stated), for which the growth inhibition in test [1] (setting [7]) is 61%; in test [1] (setting [8]) it was 99% (active); in test [1] (at 50.0 µM), 78.6% (active); in test [2] (setting [7]), 67%; in test [2] (setting [8]), 98% (active); in test [2] (at 50.0 µM) it was 86.3% (active). Further, the growth inhibition in test [3] (setting [7]) was 28%; in test [3] (setting [8]), 98% (active); in test [3] (at 50.0 µM), 87.7% (active); in test [4] (setting [7]), 54%; in test [4] (setting [8]) it was 98% (active); in test [4] (at 50.0 µM) it was 53.8%. Further, the growth inhibition in test [5] (setting [7]) was 61%; in test [5] (setting [8]), 96% (active); in test [5] (at 50.0 µM), 87.2% (active); in test [6] (setting [7]), 61%; in test [6] (setting [8]), 99% (active); in test [6] (at 50.0 µM), 84.7% (active).
